Compound activity deposited in PubChem BioAssay by National Center for Advancing Translational Sciences (NCATS).
This is a sample that favours compounds with a hit; in the whole collection about 2.6% have one here.
Cruzain inh Det: blocks cruzain activity in presence of Triton detergent; P25779; purified cruzain, Z-FR-AMC fluorescence, 0.01% Triton; Potency, µM, for inactives: max response, negative = inhibition, most hits filed as inhibitors; 200,000 tested, 0.43% active; AID 1478;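 further: plate controls were neutral wells for no effect and buffer without enzyme for full effect; nearly all actives have a fitted effect of over 40% in size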
Target sequence (P25779 123-467 limits assumed): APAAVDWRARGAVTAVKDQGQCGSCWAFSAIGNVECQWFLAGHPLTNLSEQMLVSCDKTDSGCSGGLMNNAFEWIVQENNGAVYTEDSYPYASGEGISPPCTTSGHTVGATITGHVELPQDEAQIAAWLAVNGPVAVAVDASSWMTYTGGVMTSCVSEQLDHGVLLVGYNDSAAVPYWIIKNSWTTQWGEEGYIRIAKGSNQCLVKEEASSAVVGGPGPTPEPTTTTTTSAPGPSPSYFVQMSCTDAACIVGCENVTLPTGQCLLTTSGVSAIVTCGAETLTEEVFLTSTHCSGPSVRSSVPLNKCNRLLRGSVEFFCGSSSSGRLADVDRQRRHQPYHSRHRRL
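Steps: dispense cruzain (1.5 nM final) in acetate buffer pH 5.5 with DTT and 0.01% Triton X-100; pin-transfer compounds; incubate 15 min RT; add Z-FR-AMC (2 uM final); read fluorescence every 30 s, using the 60 s intensity change.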
Cruzain noTriton: inhibitors of Trypanosoma cruzi cruzain without detergent | AID 1476 | purified cruzain, Z-FR-AMC fluorescence, no detergent | P25779 | 200,000 tested, 2.3% active | Potency, µM, inactives show max response, negative = inhibition, actives largely listed as inhibitors;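 further: plate controls were enzyme without inhibitor for no effect and buffer without enzyme for full effect; nearly all actives have a fitted effect of over 40% in size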
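Purified cruzain at 1.5 nM, pre-incubated 15 min with compound at room temperature in 100 mM sodium acetate pH 5.5, 5 mM DTT, 0.00005% Triton X-100. Reaction started with 2 uM Z-FR-AMC; AMC fluorescence increase over 60 s gives rate.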
Starred values were filed as active, the others as inactive; ? = inconclusive. The call rests on the fitted dose curve; in most records, active means well fitted curve in the direction sought with a large enough effect; inconclusive means small, poorly fitted or top-dose-only effect, or another doubt; inactive means no such curve, though single readings can be large; an effect the other way counts as inactive or inconclusive. Potency means the concentration at half of the fitted maximal effect.

SMILES	Cruzain inh Det	Cruzain noTriton
Cn1c(=O)c(-c2ccc(F)cc2)nc2cnc(Nc3ccccc3)nc21	3.3%	-13.5%
COc1ccc(-c2c(C#N)c(SCC(=O)Nc3ccc(Br)cc3)nc(C)c2C(=O)Nc2ccccc2)cc1	-0.2%	10µM*
O=CN1CCc2c([nH]c3ccccc23)C1c1cccc2cccnc12 (stereo not given)	-2.3%	-11.7%
N#Cc1c(C(F)(F)F)cc(-c2cccs2)nc1SCc1cccnc1	31.6µM*	?
O=C(Nc1cnn(Cc2ccc(Cl)cc2Cl)c1)c1noc2c1CCc1ccccc1-2	-6.4%	7.94µM*
Cc1ccc(NC(=O)Cn2nnc(C(=O)NCCc3ccccc3)c2N)cc1	-2.4%	?
O=C(Nc1ccc(N2CCCC2)c(Cl)c1)c1ccc(Br)o1	-13.7%	10µM*
Cc1ccc(OCCCn2c(CCNC(=O)C3CCCCC3)nc3ccccc32)c(C)c1	2.51µM*	-2.7%
COC(=O)CCC(=O)NC(=S)Nc1sc(C)c(C)c1C(N)=O	-0.8%	?
CS(=O)(=O)N1CCN(c2ccc(NC(=O)c3ccc(-c4ccc(Cl)cc4)o3)cc2)CC1	2.6%	?
Cc1cc(/C=C2\C(=N)N3C(SCc4ccccc4)=NSC3=NC2=O)c(C)n1Cc1ccccc1	-3.6%	3.16µM*
CCOc1ccc(C(c2c(O)cc(C)n(CCOC)c2=O)N2CCN(c3ccccc3F)CC2)cc1 (stereo not given)	0.5%	?
O=C(/C=C/c1cccc([N+](=O)[O-])c1)NC(=S)Nc1cccc(NC(=O)c2ccccc2Cl)c1	-5.6%	6.31µM*
CC(C)(C)c1cc(C#N)cc(Br)c1OP(=O)(Oc1c(Br)cc(C#N)cc1C(C)(C)C)c1ccccc1	5.1%	-2.1%
Cc1oc2c(cc(NS(=O)(=O)c3cccs3)c3ccccc32)c1C(=O)OC(C)C	-3.0%	31.6µM*
CCOC(=O)c1cc(-c2ccccc2)sc1NC(=O)CN1C(=O)NC(CC)(c2ccccc2)C1=O (stereo not given)	-9.4%	10µM*
CCOc1ccc(NCc2nnc(SCC(=O)Nc3nc(-c4ccccc4)cs3)n2-c2ccccc2)cc1	0.5%	25.1µM*
CN(C)Cc1c(O)c(Cl)cc2c3c(c(=O)oc12)CCCC3	?	12.6µM*
COCCn1c(-c2ccco2)nc2nc3ccccc3nc21	28.2µM*	7.6%
COc1ccc(/C=C/C(=O)NCc2cn(C)nc2C)cc1COc1ccc(Cl)cc1Br	14.1µM*	-2.8%
Cc1noc(C)c1C(=O)OCC(=O)NC(c1ccccc1)c1ccccc1	0.7%	-4.6%
O=C1CSC(c2cn(-c3ccccc3)nc2-c2ccc3c(c2)OCCO3)N1CCN1CCOCC1 (stereo not given)	-0.6%	?
CC1=CSC2=NC(=O)/C(=C\c3cccn3-c3ccccc3)C(=N)N12	-9.9%	12.6µM*
CN1CCc2ccccc2[C@@H]1Cc1ccccc1NC(=O)c1sc2ccccc2c1Cl	-6.1%	-5.7%
O=C1N=c2ccccc2=C1c1sc(=S)n(CC2CCCO2)c1O (stereo not given)	7.9%	-13.0%
SMILES	Cruzain inh Det	Cruzain noTriton
O=C(/C=C/c1ccccc1)NC(NC(=S)Nc1cccc(Cl)c1)C(Cl)(Cl)Cl (stereo not given)	-0.6%	?
Cc1ccc(NC(=O)CSc2nc3nccnc3c(=O)n2CCc2c[nH]c3ccccc23)c(C)c1	-0.7%	-1.0%
COc1ccc2nc(-n3c(C)ccc3C)sc2c1	2.7%	-19.0%
O=C(Nc1nnc(CSCc2ccc(F)cc2)s1)c1ccc([N+](=O)[O-])cc1	-4.5%	25.1µM*
CSC1=NSC2=NC(=O)/C(=C\c3coc4ccccc4c3=O)C(=N)N12	-23.3%	?
S=C=Nc1cccc2ccccc12	-3.0%	-28.3%
Cc1[nH]c2ccccc2c1C(=O)COC(=O)CCS(=O)(=O)c1ccccc1Cl	-9.1%	-7.9%
COc1cccc(Cn2c(=O)c(C)nc3cnc(N(C)C)nc32)c1	-3.4%	?
Cc1ccc(CN2CCCn3nc(C(=O)NCc4ccc(N(C)C)cc4)cc3C2=O)cc1	-4.5%	-2.4%
Cc1ccc(S(=O)(=O)CCC(=O)OCc2ccc(Cl)cc2)cc1	-2.7%	4.6%
Cc1nc2cnc(N3CCOCC3)nc2n(CCc2ccccc2)c1=O	-1.0%	11.1%
O=[N+]([O-])c1ccc(C2Oc3ccccc3C3CC(c4ccccc4)=NN32)s1 (stereo not given)	-11.2%	15.8µM*
CC(C)(C)OC(=O)[C@H](C1N[C@@H](C(=O)O)C(C)(C)S1)N1C(=O)c2ccccc2C1=O (stereo not given in full)	4.4%	22.4%
COC(=O)c1cccnc1-n1c(=O)c2cccnc2n(CC(=O)Nc2ccccc2F)c1=O	0.5%	-1.2%
NC(=O)C[C@H](N)C(N)=O	-2.3%	-3.7%
O=C1CSC(c2nn(-c3ccccc3)cc2-c2cc3ccccc3oc2=O)N1Cc1ccco1 (stereo not given)	25.1µM*	?
O=[N+]([O-])c1cccc(/C=C/c2nc(C=Nc3ccccc3)c(O)o2)c1	0.4%	12.6µM*
COc1cc(/C=N/N=C(/N)c2nonc2N)cc(Br)c1OCc1ccccc1C	3.1%	-25.4%
CCN(CC)S(=O)(=O)c1ccc(C(=O)NCCSc2c(-c3ccccc3)[nH]c3ccccc23)cc1	2.0%	?
C=CCC(O)(/C=C/c1ccccc1)c1ccccc1 (stereo not given)	0.0%	-1.1%
COc1ccc(NC(=O)/C(=C\c2ccc(OS(=O)(=O)c3ccc(C)cc3)cc2)NC(=O)c2ccccc2)cc1	2.6%	7.94µM*
CC/C(=N/Nc1ccccc1Cl)c1cnnc(-c2ccccc2)n1	-5.1%	-16.2%
N[C@H](Cn1ccc(=O)n(Cc2ccccc2C(=O)O)c1=O)C(=O)O	5.0%	-5.3%
Cc1ccc(C)c(CN2C(=O)C3(OCCCO3)c3ccccc32)c1	-6.2%	-2.7%
O=C(COC(=O)CNC(=O)c1cccc([N+](=O)[O-])c1)Nc1ccccc1OC(F)F	15.8µM*	20µM*
SMILES	Cruzain inh Det	Cruzain noTriton
Cc1ccc(S(=O)Cc2ccc(C(=O)NC3CCCCCC3)o2)cc1 (stereo not given)	4.8%	3.6%
COc1ccc(C(=O)c2sc3nc(-c4ccccc4)ccc3c2N)cc1	-4.3%	?
COc1ccccc1CCNC(=O)Cc1c(C)c2cc3c(C)coc3cc2oc1=O	-1.1%	8.5%
Cc1ccc2cccc(S(=O)(=O)N3CCN(c4cccc(Cl)c4)CC3)c2n1	-0.5%	-2.3%
Cc1cc2nn(-c3ccccc3)nc2cc1NC(=O)COc1ccc(Cl)cc1	1.0%	3.7%
CC(C)C1=Nc2cccc3cccc(c23)N1	0.6%	-10.3%
CCS(=O)(=O)N1CCc2cc(C(=O)Nc3cc(OC)c(Cl)cc3OC)ccc21	-6.5%	-11.1%
O=C(Nc1ccc(Cl)cc1)Nc1nnc(SCc2ccccc2)s1	-0.7%	7.94µM*
CCCc1n[nH]c2c1/C(=N\O)CCC2	0.6%	-5.5%
Cc1nn(-c2ccccc2)c2c1C(c1ccc([N+](=O)[O-])cc1)N1C(=N2)C(=O)Nc2ccccc21 (stereo not given)	-10.1%	-8.5%
CCOc1ccc(NC(=O)Cn2c(=O)n(CCc3ccccc3)c(=O)c3c4c(sc32)CN(C(C)=O)CC4)cc1	-5.2%	?
Cc1cccc(Nc2nnc(SCC(=O)NC3CCCc4ccccc43)s2)c1 (stereo not given)	-9.3%	-5.0%
O=C(c1ccc2nc(-c3ccco3)c(-c3ccco3)nc2c1)N1CCN(c2ncccn2)CC1	25.1µM*	?
N#C/C(=C\c1ccc(-c2ccccc2)cc1)c1nc(-c2ccco2)cs1	-6.9%	?
